# “And” between values parts separate entries of the source, which are not always exact repeats. Identical values can stand only once. Where a structure was tested more than once in an assay, its records may differ in their call. The source made the active and inactive calls. Unless noted, how the calls were made is not given here.
# Tests used:
# [1] = test system: Wnt5a (protein binding on small-molecule microarray); experiment: small molecules binding Wnt5a protein – biophysical, small-molecule microarray, 635/667 nm fluorescence, primary screen (AID 1142); conditions: 635 nm fluorescence, higher = more signal;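 further: fluorescence read at 667 nm with signal to noise per printed feature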
# [2] = ATP-based viability of Huh7 replicon cells – cell-based, CellTiter-Glo luminescence, basal, 48 h, cytotoxicity control for HCV replication inhibitor project, primary screen (AID 1143); conditions: higher = more signal, called active from +8 up or from −8 down;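 further: Huh7 hepatoma cells carrying a hepatitis C replication reporter with no stimulus; test concentration not given here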
# [3] = Pseudomonas biofilm growth suppression – PAO1 strain, BacTiter-Glo luminescence, LB-PBS, primary screen (AID 1144); conditions: P. aeruginosa PAO1 biofilm, 12 h, higher = more signal
# [4] = basal CRE-LacZ reporter activity in PC12 – cell-based, unstimulated, primary screen (AID 1145); conditions: no forskolin, luminescence, 4.5 h, higher = more signal, called active from +8 up or from −8 down
# [5] = forskolin-driven CRE-LacZ activity in PC12 – cell-based, CRE-LacZ reporter, forskolin-stimulated, primary screen (AID 1146); conditions: luminescence, 4.5 h, higher = more signal, called active from +8 up or from −8 down;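 further: PC12 cells with 6xCRE LacZ reporter stimulated by forskolin 10 µM; beta-galactosidase reporter signal reflecting CREB driven transcription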
# [6] = biological target: Streptavidin (Streptomyces avidinii) (UniProt P22629); experiment: compounds binding control protein streptavidin – biophysical, small-molecule microarray, 635/667 nm fluorescence, artefact control for SMM compound annotation, primary screen (AID 1147); conditions: higher = more signal;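 further: signal reflects streptavidin binding to arrayed compounds as a control protein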
# Sequence of Streptavidin (Streptomyces avidinii) (P22629 whole entry, looked up): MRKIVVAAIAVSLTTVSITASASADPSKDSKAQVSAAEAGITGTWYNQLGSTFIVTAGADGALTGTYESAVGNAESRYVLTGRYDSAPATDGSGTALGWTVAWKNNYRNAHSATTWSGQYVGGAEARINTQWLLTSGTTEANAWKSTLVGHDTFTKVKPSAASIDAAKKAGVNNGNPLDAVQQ
# [7] = probe aInhba binding on compound microarray – biochemical, small-molecule microarray, 635/667 nm fluorescence, primary screen (AID 1148); conditions: higher = more signal;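 further: score merges 667nm spot fluorescence with signal-to-noise for antibody binding to printed compounds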
# Torsin-1A (Homo sapiens) [8] = biological target: Torsin-1A (Homo sapiens) (UniProt O14656); experiment: TOR1A wild-type binding on microarray – cell lysate, small-molecule microarray, lysate, 635/667 nm, primary screen (AID 1149); conditions: COS7 hTOR1A-WT lysate, 635 nm fluorescence, higher = more signal
# Sequence of Torsin-1A (Homo sapiens) (O14656 whole entry, looked up): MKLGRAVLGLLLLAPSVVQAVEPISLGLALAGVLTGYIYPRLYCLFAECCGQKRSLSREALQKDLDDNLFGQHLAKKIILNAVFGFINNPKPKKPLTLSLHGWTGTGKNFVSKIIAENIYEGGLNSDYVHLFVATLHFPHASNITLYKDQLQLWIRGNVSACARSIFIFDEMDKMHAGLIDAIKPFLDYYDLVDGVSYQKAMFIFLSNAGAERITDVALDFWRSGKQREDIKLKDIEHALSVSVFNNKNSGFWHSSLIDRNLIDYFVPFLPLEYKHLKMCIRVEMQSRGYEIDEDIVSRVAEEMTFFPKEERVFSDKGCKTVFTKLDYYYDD
# Torsin-1A (Homo sapiens) [9] = biological target: Torsin-1A (Homo sapiens) (UniProt O14656); experiment: torsin A mutant lysate binding on microarrays – cell lysate, small-molecule microarray, COS7 lysate, 635/667 nm fluorescence, primary screen (AID 1150); conditions: COS7 hTOR1A mutant lysate, 635 nm fluorescence, higher = more signal;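 further: score pools 667 nm emission and signal to noise measuring lysate protein binding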
# [10] = test system: Sonic hedgehog protein (Shh); experiment: Sonic hedgehog microarray binding compounds – biochemical, small-molecule microarray, 635/667 nm fluorescence, primary screen (AID 1151); conditions: 635 nm fluorescence, higher = more signal;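 further: Shh protein binding to compounds spotted on small-molecule microarray slides; score combines spot fluorescence intensity with signal-to-noise across triplicate slides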
# [11] = optical density shifts of acrAB sulA E. coli – strain DRC41, OD650, 48 h, E. coli filamentation inducer project, primary screen (AID 1152); conditions: higher = more signal, called active from +8 up or from −8 down;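 further: E. coli MC1000 strain DRC41 lacking acrAB efflux pump and sulA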
# [12] = probe aLefty1 binding on compound microarray – biochemical, small-molecule microarray, 635/667 nm fluorescence, primary screen (AID 1153); conditions: higher = more signal;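 further: score merges spot fluorescence with signal-to-noise ratio from the scanned slide images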
# [13] = plasmodial surface anion channel blockers, osmotic lysis – cell-based, P. falciparum Indochina, OD700, 1 h, primary screen (AID 1154); conditions: P. falciparum Indochina infected RBC osmotic lysis, higher = more signal, called active from +8 up or from −8 down
# [14] = plasmodial surface anion channel blockers, osmotic lysis – cell-based, P. falciparum Indochina, OD700, 2 h, primary screen (AID 1155);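 further: lysis reports solute entry through the parasite surface anion channel PSAC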; conditions: P. falciparum Indochina infected erythrocytes, higher = more signal, called active from +8 up or from −8 down
# [15] = changes in parasitized red cell lysis, either direction – P. falciparum Indochina, OD700, 3 h, PSAC antagonist project, primary screen (AID 1156); conditions: P. falciparum-infected erythrocytes, osmotic lysis, higher = more signal, called active from +8 up or from −8 down
# [16] = plasmodial surface anion channel blockers, osmotic lysis – cell-based, P. falciparum Indochina, OD700, 18 h, primary screen (AID 1157); conditions: P. falciparum Indochina infected erythrocytes, osmotic lysis OD700, 18 h; higher = more signal, called active from +8 up or from −8 down
# [17] = S6 kinase pathway phospho-S6 level changes – cell-based, A549, cytoblot, luminescence, serum-stimulated, primary screen (AID 1158); conditions: 5 h, higher = more signal;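 further: serum-stimulated A549 lung adenocarcinoma cells; signal is phosphorylated S6 detected by cytoblot immunostaining with HRP secondary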
# [18] = biological target: NADPH oxidase 2 (Homo sapiens) (UniProt P04839); experiment: compounds shifting NOX2 Amplex Red fluorescence – cell-based, HEK293-NOX2, PMA-stimulated, NOX inhibitor project, primary screen (AID 1159); conditions: 45 min, higher = more signal, called active from +8 up or from −8 down; further: test concentration not given here
# Sequence of NADPH oxidase 2 (Homo sapiens) (P04839 whole entry, looked up): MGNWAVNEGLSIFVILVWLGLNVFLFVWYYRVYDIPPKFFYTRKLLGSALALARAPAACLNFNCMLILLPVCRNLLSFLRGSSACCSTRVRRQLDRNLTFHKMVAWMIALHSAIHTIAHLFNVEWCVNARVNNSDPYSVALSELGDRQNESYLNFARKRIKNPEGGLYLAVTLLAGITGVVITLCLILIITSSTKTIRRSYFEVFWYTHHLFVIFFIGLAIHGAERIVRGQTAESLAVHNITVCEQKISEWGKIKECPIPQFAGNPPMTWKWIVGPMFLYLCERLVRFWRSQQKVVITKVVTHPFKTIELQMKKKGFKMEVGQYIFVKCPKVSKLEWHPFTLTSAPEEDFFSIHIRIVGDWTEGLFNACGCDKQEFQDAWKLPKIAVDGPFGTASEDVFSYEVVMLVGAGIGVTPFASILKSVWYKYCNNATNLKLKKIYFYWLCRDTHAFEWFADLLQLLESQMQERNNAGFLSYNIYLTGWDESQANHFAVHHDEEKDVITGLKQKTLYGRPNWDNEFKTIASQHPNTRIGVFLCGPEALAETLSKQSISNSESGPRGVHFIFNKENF
# [19] = biological target: NADPH oxidase 4 (Homo sapiens) (UniProt Q9NPH5); experiment: compounds shifting NOX4 Amplex Red fluorescence – cell-based, HEK293-NOX4, tetracycline-induced, NOX inhibitor project, primary screen (AID 1160); conditions: HEK293-NOX4, Amplex Red H2O2 fluorescence, 45 min; higher = more signal, called active from +8 up or from −8 down
# Sequence of NADPH oxidase 4 (Homo sapiens) (Q9NPH5 whole entry, looked up): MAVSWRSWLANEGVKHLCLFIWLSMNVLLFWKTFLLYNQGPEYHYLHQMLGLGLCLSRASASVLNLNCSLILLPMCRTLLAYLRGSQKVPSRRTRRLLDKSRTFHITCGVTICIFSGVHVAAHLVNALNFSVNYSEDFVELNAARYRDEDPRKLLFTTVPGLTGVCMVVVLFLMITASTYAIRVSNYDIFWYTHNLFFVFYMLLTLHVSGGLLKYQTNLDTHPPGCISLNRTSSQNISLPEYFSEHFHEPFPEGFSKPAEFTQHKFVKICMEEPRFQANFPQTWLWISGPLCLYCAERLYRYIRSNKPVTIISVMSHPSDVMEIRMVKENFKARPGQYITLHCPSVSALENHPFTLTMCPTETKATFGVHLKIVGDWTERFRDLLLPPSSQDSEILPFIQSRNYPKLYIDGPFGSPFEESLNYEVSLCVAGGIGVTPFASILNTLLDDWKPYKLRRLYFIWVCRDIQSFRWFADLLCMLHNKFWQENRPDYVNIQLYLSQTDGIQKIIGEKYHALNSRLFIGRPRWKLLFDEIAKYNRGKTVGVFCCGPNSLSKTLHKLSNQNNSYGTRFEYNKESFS
# [20] = biological target: NADPH oxidase 5 (Homo sapiens) (UniProt Q96PH1); experiment: compounds shifting NOX5 Amplex Red fluorescence – cell-based, HEK293-NOX5, NOX inhibitor project, primary screen (AID 1161); conditions: HEK293-NOX5, ionomycin, 45 min, higher = more signal
# Sequence of NADPH oxidase 5 (Homo sapiens) (Q96PH1 whole entry, looked up): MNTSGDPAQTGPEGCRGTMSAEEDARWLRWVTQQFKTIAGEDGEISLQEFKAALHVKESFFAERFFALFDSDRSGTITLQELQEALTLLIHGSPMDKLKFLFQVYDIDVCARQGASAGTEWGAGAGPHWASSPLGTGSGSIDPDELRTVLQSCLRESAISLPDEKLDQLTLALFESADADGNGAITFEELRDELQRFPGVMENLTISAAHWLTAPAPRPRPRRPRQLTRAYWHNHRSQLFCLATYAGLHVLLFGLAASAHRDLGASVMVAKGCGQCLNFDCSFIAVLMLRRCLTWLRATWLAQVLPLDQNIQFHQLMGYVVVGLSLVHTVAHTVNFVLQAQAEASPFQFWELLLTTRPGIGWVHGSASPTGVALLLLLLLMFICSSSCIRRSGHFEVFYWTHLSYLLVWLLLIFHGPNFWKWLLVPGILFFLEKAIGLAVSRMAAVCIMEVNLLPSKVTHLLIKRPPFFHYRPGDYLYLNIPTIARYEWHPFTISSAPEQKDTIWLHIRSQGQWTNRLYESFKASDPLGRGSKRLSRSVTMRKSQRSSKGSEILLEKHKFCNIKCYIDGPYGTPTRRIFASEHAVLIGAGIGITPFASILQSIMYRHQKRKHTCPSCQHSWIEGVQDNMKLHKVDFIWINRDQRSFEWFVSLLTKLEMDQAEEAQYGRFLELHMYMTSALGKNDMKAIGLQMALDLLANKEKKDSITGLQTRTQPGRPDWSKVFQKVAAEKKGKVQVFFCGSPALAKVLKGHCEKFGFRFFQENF
Structure (SMILES),composite z-score [1],z-score [2],z-score [3],z-score [4],z-score [5],composite z-score [6],composite z-score [7],composite z-score (Torsin-1A (Homo sapiens) [8]),composite z-score (Torsin-1A (Homo sapiens) [9]),composite z-score [10],z-score [11],composite z-score [12],z-score [13],z-score [14],z-score [15],z-score [16],z-score [17],z-score [18],z-score [19],z-score [20]
C[C@@H]1CC[C@H]2C(=O)N3[C@@H](CC[C@@H](C)[C@@H]3c3ccc(-c4ccco4)cc3)C(=O)N2[C@H]1c1ccc(-c2ccco2)cc1,0.178 and 0.544,0.234 (inactive) and 0.563 (inactive),0.598 (inactive),-0.165 (inactive) and 0.651 (inactive),0.371 (inactive) and -0.248 (inactive),1.33 and 2.14,0.0006 and 0.0895,0.967 and 2.1,0.411 and 1.47,1.44 and 1.19,-0.581 (inactive) and 0.529 (inactive),0.0927 and 0.38,0.91 (inactive) and 0.469 (inactive),-0.0315 (inactive) and -0.262 (inactive),0.0919 (inactive) and 1.71 (inactive),-0.364 (inactive) and -0.853 (inactive),-0.146 and -0.115,0.331 (inactive) and 0.931 (inactive),-1.03 (inactive) and 0.685 (inactive),-0.273 and -1.03
CC(CO)N1C(=O)[C@@H]2C3C(=O)OCCC=C[C@H]3OC23C=CCN(Cn2nnc4ccccc42)C(=O)[C@@H]13 (stereo not given in full),-0.757 and 0.0538,-0.095 (inactive) and -0.464 (inactive),0.422 (inactive) and -0.131 (inactive),-0.208 (inactive) and -1.44 (inactive),-0.372 (inactive) and 0.774 (inactive),-0.909 and -0.228,-0.0675 and -0.0405,-1.13 and 1.95,-0.987 and 0.603,-1.26 and 0.935,0.326 (inactive) and -0.353 (inactive),-0.199 and 0.241,0.464 (inactive) and 3.04 (inactive),-0.0088 (inactive) and 0.83 (inactive),0.879 (inactive) and 0.711 (inactive),0.163 (inactive) and 0.114 (inactive),0.798 and 0.483,1.14 (inactive) and 1.44 (inactive),0.249 (inactive) and 0.774 (inactive),1.47 and 2.83
C=CCN(C(=O)C(c1cccs1)N(C(=O)/C=C\C(=O)O)c1ccc(CCO)cc1)c1ccc(OC)cc1 (stereo not given),-1.21 and -1.14,0.369 (inactive) and 0.0408 (inactive),-2.25 (inactive) and -0.545 (inactive),-0.358 (inactive) and 0.463 (inactive),-0.308 (inactive) and 0.311 (inactive),-1.31 and -0.93,-0.257 and -0.203,-3.35 and -2.12,0.425 and -1.7,-1.17 and -0.672,2.16 (inactive) and 0.76 (inactive),-0.0186 and -0.229,1.73 (inactive) and -1.02 (inactive),0.0371 (inactive) and -0.3 (inactive),-0.0439 (inactive) and 0.347 (inactive),0.454 (inactive) and -0.0131 (inactive),0.749 and 0.862,-0.147 (inactive) and -0.268 (inactive),-0.649 (inactive) and -1.34 (inactive),0.137 and -0.261
CC(C)=NOC[C@@H](O)COCc1ccco1,-0.0761,0.326 (inactive),-0.209 (inactive),-1.71 (inactive),-0.619 (inactive),-0.499,-0.003,-0.469,2.08,0.712,0.534 (inactive),0.843,0.159 (inactive),0.365 (inactive),-0.0924 (inactive),0.0967 (inactive),0.566,0.0371 (inactive),0.0915 (inactive),0.125
C=CCN(C(=O)C1N(c2c(Cl)cccc2CO)C(=O)C2C(C(=O)O)C3C=CC21O3)c1ccc(OC)cc1 (stereo not given),-0.898 and -0.782,-0.443 (inactive) and -0.172 (inactive),-0.927 (inactive) and -0.513 (inactive),-0.623 (inactive) and 0.0645 (inactive),-0.297 (inactive) and -0.684 (inactive),-1 and -1.55,-0.874 and -0.379,-2.69 and -1.75,-1.94 and -1.61,-1.22 and -0.893,0.971 (inactive) and 2.55 (inactive),-1.1 and -0.253,2.56 (inactive) and -0.975 (inactive),0.516 (inactive) and -1.35 (inactive),0.336 (inactive) and -0.988 (inactive),0.287 (inactive) and -1.34 (inactive),-0.403 and 1.78,0.868 (inactive) and -0.148 (inactive),-0.286 (inactive) and -0.651 (inactive),-0.136 and 0.192
CCOC(=O)c1ccc(NC(=O)O[C@H]2[C@H](OC(=O)Nc3ccccc3)[C@H](OC(=O)Nc3ccccc3)[C@@H](OC)O[C@@H]2CO)cc1,0.679 and 0.445,-4.37 (inactive) and -5.71 (inactive),0.44 (inactive) and -0.118 (inactive),-0.0484 (inactive) and 0.596 (inactive),0.359 (inactive) and -1.63 (inactive),1.06 and 0.79,0.189 and 0.232,0.147 and 0.386,0.592 and 0.568,1.17 and 1.63,0.473 (inactive) and -0.33 (inactive),0.416 and 0.344,14.6 (active) and 24.1 (active),2.63 (inactive) and 11.5 (active),0.433 (inactive) and -0.123 (inactive),1.23 (inactive) and 1.89 (inactive),-0.636 and 0.647,-0.218 (inactive) and 1.15 (inactive),-0.122 (inactive) and -0.312 (inactive),-0.195 and -0.355
